Reference: publication PMC10954555

Target: RNA polymerase-associated protein LEO1 (UniProt Q8WVC0)
Assay: other; cross-linking mass spectrometry; other

Listed as a hit, yes:
RNA polymerase-associated protein CTR9 homolog, Q6PD62
RNA polymerase II-associated factor 1 homolog, Q8N7H5
Parafibromin, Q6P1J9
